# Test results as given in publication PMC7862700, “An all-to-all approach to the identification of sequence-specific readers for epigenetic DNA modifications on cytosine”.
# Key:
# Assay in all cases: DAPPL (digital affinity profiling via proximity ligation, sequencing); 10 mM Tris-HCl pH 7.5, 50 mM NaCl, 1 mM DTT, 4% glycerol, room temperature, 30 min; GST-TFs on glutathione beads, 16-mer random dsDNA library, 0.1% formaldehyde crosslink after washing; high values mean tight binding
# FEV = molecular target: T1, FEV (Homo sapiens, UniProt Q99581 1-238); conditions: protein: recombinant; tags: N-terminal GST; dsDNA, one strand shown
# T1 sequence: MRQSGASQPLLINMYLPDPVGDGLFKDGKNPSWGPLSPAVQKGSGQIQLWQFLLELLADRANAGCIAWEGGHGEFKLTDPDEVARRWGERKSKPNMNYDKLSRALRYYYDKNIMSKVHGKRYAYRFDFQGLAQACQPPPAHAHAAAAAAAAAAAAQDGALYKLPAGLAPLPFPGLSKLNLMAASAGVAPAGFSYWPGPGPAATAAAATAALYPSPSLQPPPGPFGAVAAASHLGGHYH
# Outline: (§1)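 Binding signal is defined as a hexamer's read frequency for one factor over its frequency for the tag-only sample. To obtain reads, GST-fused human transcription factors were expressed in yeast, captured on glutathione beads, barcoded with DNA and pooled with that sample. Pools met 200 nmole of a 16-mer random double-stranded DNA library in Tris/NaCl/DTT/glycerol buffer for 30 min at room temperature before washing, 0.1% formaldehyde crosslinking, proximity ligation (BsaI/T4 ligase, 1 h, 37 °C), PCR and Illumina NextSeq500 sequencing.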
# ETV5 = ETV5 (Homo sapiens, UniProt P41161 1-510); conditions: protein: recombinant; tags: N-terminal GST; dsDNA, one strand shown
# Outline: as §1
# HSF1 = HSF1 (Homo sapiens, UniProt Q00613 1-529); conditions: protein: recombinant; tags: N-terminal GST; chain copies: 3; dsDNA, one strand shown
# Outline: as §1
# SPIC = molecular target: T2, SPIC (Homo sapiens, UniProt Q8N5J4 1-248); conditions: protein: recombinant; tags: N-terminal GST; dsDNA, one strand shown
# T2 sequence: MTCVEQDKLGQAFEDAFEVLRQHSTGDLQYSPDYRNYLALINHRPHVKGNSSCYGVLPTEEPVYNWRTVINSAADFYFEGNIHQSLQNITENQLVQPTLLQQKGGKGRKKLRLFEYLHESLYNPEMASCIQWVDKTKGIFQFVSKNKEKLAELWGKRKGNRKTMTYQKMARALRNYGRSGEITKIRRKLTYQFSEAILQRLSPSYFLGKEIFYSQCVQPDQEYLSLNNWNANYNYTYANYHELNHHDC
# Outline: as §1
# ELF4 = ELF4 (Homo sapiens, UniProt Q99607 1-663); conditions: protein: recombinant; tags: N-terminal GST; dsDNA, one strand shown
# Outline: as §1
# ELK4 = molecular target: T3, ELK4 (Homo sapiens, UniProt P28324-2 1-405); conditions: protein: recombinant; tags: N-terminal GST; dsDNA, one strand shown
# T3 sequence: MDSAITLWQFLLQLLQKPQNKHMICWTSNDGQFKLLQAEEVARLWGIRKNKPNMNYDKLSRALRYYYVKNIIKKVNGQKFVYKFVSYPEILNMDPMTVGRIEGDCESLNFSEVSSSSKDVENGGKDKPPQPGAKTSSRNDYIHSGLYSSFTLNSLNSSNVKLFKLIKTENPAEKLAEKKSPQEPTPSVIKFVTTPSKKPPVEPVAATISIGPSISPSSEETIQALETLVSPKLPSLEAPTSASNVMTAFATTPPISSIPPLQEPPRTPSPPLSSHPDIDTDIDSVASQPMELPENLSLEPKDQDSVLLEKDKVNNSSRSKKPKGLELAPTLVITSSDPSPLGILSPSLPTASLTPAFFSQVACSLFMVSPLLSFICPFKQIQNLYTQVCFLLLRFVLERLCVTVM
# Outline: as §1
# ETV2 = molecular target: T4, ETV2 (Homo sapiens, UniProt O00321 1-342); conditions: protein: recombinant; tags: N-terminal GST; dsDNA, one strand shown
# T4 sequence: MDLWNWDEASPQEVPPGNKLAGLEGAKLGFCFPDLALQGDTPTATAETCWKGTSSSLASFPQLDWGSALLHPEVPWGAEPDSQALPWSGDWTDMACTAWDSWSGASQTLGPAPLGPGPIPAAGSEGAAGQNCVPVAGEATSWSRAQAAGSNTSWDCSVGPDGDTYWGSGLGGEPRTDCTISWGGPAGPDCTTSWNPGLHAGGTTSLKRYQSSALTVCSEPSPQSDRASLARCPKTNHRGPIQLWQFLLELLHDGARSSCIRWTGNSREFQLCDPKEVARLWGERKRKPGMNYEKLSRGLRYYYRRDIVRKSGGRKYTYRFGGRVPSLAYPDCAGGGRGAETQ
# Outline: as §1
# ELF3 = molecular target: T5, ELF3 (Homo sapiens, UniProt P78545 1-371); conditions: protein: recombinant; tags: N-terminal GST; dsDNA, one strand shown
# T5 sequence: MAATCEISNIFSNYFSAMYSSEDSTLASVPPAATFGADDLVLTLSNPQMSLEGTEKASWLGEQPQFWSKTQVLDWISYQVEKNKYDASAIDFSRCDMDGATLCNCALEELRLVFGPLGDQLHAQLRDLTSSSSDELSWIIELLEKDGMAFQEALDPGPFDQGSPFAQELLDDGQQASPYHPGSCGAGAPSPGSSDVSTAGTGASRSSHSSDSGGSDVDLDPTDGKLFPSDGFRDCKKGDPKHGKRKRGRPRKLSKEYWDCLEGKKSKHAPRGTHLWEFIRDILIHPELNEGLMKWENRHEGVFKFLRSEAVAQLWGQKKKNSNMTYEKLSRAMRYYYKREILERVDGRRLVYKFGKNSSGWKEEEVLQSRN
# Outline: as §1
# CRX = CRX (Homo sapiens, UniProt O43186 1-299); conditions: protein: recombinant; tags: N-terminal GST; dsDNA, one strand shown
# Outline: as §1
# ETV1 = ETV1 (Homo sapiens, UniProt P50549 1-477); conditions: protein: recombinant; tags: N-terminal GST; dsDNA, one strand shown
# Outline: as §1
# ERF = molecular target: T6, ERF (Homo sapiens, UniProt P50548 1-548); conditions: protein: recombinant; tags: N-terminal GST; dsDNA, one strand shown
# T6 sequence: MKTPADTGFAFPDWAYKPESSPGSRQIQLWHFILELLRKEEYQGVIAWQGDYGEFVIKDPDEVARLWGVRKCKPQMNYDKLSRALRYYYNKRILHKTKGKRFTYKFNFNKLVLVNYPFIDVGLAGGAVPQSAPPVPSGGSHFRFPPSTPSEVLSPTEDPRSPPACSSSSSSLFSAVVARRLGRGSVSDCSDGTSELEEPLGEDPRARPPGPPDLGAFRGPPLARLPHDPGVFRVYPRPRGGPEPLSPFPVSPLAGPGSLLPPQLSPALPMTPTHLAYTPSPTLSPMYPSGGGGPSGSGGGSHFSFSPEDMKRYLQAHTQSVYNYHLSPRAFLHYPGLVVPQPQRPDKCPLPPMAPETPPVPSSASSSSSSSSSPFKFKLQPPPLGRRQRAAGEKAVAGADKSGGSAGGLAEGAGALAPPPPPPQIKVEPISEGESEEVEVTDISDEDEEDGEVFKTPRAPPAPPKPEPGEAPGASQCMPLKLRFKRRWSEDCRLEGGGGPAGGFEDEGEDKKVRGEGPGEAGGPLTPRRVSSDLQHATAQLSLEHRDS
# Outline: as §1
# ETV3L = molecular target: T7, ETV3L (Homo sapiens, UniProt Q6ZN32 1-361); conditions: protein: recombinant; tags: N-terminal GST; dsDNA, one strand shown
# T7 sequence: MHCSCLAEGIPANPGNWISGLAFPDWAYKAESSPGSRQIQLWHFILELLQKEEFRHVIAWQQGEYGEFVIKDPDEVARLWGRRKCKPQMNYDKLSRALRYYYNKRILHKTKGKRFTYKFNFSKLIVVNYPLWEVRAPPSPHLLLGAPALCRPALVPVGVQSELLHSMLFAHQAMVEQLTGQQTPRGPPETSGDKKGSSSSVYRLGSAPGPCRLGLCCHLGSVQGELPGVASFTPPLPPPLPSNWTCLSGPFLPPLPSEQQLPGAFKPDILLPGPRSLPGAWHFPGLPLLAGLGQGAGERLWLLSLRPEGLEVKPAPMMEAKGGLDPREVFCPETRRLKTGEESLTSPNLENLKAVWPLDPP
# Outline: as §1
# ETS2 = molecular target: T8, ETS2 (Homo sapiens, UniProt P15036 1-469); conditions: protein: recombinant; tags: N-terminal GST; dsDNA, one strand shown
# T8 sequence: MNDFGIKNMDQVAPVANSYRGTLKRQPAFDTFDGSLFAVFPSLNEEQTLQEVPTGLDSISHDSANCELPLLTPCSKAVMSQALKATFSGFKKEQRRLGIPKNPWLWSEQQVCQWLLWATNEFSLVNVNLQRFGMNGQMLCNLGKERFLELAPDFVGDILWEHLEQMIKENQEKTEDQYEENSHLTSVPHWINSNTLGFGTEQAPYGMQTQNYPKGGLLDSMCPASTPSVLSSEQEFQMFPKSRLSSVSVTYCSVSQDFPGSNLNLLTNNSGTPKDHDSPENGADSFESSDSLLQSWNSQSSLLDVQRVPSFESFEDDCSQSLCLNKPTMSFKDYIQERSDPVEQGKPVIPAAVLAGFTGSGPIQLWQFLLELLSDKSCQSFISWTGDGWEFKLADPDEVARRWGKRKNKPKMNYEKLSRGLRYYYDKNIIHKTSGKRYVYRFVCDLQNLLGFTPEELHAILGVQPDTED
# Outline: as §1
# SPDEF = molecular target: T9, SPDEF (Homo sapiens, UniProt O95238 1-335); conditions: protein: recombinant; tags: N-terminal GST; dsDNA, one strand shown
# T9 sequence: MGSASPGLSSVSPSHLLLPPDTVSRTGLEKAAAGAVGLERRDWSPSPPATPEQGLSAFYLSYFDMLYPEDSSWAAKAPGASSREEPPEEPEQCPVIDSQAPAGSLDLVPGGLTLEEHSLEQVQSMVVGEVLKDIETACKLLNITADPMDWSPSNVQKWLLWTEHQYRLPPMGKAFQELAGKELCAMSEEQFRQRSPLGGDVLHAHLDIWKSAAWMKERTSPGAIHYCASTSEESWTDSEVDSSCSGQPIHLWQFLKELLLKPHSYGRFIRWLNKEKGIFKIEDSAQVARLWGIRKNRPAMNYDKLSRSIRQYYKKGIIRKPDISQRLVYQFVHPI
# Outline: as §1
# ETV7 = molecular target: T10, ETV7 (Homo sapiens, UniProt Q9Y603 1-341); conditions: protein: recombinant; tags: N-terminal GST; dsDNA, one strand shown
# T10 sequence: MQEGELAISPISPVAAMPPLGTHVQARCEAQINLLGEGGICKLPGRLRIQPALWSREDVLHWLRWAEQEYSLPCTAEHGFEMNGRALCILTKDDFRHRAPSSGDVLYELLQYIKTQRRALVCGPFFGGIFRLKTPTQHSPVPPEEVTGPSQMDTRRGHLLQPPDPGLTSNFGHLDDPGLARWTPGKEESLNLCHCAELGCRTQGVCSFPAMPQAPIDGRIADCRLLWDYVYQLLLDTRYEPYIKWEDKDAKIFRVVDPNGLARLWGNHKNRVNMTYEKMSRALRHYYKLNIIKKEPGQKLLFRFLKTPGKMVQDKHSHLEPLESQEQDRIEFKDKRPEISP
# Outline: as §1
# ELF5 = molecular target: T11, ELF5 (Homo sapiens, UniProt Q9UKW6-2 1-255); conditions: protein: recombinant; tags: N-terminal GST; dsDNA, one strand shown
# T11 sequence: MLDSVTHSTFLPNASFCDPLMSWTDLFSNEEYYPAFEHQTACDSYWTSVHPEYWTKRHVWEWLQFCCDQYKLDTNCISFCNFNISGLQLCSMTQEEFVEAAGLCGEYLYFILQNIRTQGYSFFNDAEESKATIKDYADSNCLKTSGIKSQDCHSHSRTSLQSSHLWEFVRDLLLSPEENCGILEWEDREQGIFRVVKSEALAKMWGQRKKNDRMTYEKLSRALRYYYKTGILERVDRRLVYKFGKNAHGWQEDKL
# Outline: as §1
# ETV3 = molecular target: T12, ETV3 (Homo sapiens, UniProt P41162-2 1-143); conditions: protein: recombinant; tags: N-terminal GST; dsDNA, one strand shown
# T12 sequence: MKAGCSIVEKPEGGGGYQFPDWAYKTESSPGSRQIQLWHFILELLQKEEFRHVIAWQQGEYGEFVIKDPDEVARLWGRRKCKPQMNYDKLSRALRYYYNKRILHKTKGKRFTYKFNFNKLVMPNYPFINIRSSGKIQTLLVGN
# Outline: as §1
# ETV6 = ETV6 (Homo sapiens, UniProt P41212 1-452); conditions: protein: recombinant; tags: N-terminal GST; dsDNA, one strand shown
# Outline: as §1
# Sequence of ELF4 (Q99607 whole entry): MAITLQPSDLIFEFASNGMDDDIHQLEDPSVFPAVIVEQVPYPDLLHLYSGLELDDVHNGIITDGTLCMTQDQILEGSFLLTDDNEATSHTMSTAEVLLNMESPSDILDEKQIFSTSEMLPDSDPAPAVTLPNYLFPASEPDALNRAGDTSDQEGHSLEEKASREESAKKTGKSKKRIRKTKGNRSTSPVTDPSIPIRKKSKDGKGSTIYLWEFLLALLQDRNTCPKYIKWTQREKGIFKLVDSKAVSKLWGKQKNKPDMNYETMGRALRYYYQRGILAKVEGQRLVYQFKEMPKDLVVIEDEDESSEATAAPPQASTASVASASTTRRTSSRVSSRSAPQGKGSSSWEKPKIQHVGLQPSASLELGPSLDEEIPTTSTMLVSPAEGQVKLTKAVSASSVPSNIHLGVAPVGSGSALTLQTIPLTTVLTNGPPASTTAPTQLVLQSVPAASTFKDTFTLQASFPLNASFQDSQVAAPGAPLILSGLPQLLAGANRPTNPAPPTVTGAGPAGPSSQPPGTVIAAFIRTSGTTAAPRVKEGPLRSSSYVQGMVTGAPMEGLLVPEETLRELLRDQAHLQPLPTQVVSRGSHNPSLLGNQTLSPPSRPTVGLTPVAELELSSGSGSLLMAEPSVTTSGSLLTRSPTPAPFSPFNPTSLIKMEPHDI
# Sequence of HSF1 (Q00613 whole entry): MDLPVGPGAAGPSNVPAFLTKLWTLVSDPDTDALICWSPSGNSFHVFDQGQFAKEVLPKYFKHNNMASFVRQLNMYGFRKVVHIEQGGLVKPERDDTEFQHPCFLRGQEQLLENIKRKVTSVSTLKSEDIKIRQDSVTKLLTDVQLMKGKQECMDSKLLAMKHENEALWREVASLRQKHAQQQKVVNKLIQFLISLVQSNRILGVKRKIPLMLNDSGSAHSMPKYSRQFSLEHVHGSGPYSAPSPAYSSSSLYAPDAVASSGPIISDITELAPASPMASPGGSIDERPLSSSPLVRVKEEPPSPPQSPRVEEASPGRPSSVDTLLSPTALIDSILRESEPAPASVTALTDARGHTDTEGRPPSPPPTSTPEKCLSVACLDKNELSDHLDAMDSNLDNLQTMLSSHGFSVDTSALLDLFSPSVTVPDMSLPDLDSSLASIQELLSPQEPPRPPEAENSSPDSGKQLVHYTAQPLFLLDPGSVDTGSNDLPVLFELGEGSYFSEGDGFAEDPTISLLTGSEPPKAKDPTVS
# Sequence of ETV6 (P41212 whole entry): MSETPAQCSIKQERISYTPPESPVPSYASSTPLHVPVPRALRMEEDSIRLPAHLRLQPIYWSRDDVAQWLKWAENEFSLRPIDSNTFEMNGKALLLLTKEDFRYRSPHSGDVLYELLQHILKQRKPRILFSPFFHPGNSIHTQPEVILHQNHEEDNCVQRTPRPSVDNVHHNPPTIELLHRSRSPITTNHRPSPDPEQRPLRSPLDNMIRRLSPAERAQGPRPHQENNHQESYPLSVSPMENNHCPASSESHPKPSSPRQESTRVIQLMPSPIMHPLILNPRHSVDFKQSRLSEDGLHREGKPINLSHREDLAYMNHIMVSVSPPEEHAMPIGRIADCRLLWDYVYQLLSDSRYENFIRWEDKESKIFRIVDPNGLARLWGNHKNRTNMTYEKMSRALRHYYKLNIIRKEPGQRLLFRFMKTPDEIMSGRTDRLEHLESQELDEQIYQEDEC
# Sequence of CRX (O43186 whole entry): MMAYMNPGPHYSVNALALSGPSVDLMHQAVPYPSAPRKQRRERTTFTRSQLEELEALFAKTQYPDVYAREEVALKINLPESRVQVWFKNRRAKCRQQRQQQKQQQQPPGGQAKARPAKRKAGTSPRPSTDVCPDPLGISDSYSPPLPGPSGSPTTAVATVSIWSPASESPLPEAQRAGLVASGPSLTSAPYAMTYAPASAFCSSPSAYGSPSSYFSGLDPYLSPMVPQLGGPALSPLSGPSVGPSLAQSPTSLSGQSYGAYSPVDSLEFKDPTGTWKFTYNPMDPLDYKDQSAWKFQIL
# Sequence of ETV1 (P50549 whole entry): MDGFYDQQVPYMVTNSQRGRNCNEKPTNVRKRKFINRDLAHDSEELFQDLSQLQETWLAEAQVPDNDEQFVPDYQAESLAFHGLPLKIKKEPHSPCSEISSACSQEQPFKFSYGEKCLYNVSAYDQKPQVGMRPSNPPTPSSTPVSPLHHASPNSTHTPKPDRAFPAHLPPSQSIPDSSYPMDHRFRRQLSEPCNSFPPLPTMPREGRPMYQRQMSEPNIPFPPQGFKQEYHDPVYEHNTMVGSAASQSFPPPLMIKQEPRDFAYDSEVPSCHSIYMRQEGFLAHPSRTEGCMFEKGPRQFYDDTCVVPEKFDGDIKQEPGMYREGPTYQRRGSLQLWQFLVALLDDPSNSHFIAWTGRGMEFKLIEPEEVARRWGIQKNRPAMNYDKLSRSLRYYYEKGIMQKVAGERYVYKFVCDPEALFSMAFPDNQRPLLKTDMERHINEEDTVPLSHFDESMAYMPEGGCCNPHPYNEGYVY
# Sequence of ETV5 (P41161 whole entry): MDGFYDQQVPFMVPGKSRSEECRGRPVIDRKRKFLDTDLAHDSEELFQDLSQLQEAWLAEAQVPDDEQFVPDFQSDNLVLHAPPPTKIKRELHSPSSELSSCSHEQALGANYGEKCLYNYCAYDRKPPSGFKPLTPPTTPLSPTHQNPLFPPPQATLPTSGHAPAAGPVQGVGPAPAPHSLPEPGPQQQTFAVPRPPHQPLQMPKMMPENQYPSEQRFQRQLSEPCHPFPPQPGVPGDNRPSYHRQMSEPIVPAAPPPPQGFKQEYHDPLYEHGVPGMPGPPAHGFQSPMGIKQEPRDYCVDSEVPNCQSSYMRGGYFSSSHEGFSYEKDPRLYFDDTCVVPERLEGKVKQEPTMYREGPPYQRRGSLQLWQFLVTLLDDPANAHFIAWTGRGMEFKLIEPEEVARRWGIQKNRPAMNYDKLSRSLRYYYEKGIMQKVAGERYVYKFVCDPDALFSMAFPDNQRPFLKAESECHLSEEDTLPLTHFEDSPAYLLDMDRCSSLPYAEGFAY
sequence,measurement,setting,value
CTCGCA,binding signal,FEV,"1.32 fold enrichment (6-mer frequency, TF over GST control)"
same,binding signal,ETV5,"1.19 fold enrichment (6-mer frequency, TF over GST control)"
same,binding signal,HSF1,"1.61 fold enrichment (6-mer frequency, TF over GST control)"
same,binding signal,SPIC,"1.43 fold enrichment (6-mer frequency, TF over GST control)"
same,binding signal,ELF4,"1.26 fold enrichment (6-mer frequency, TF over GST control)"
same,binding signal,ELK4,"1.29 fold enrichment (6-mer frequency, TF over GST control)"
same,binding signal,ETV2,"1.34 fold enrichment (6-mer frequency, TF over GST control)"
same,binding signal,ELF3,"1.26 fold enrichment (6-mer frequency, TF over GST control)"
same,binding signal,CRX,"1.2 fold enrichment (6-mer frequency, TF over GST control)"
same,binding signal,ETV1,"1.26 fold enrichment (6-mer frequency, TF over GST control)"
same,binding signal,ERF,"1.26 fold enrichment (6-mer frequency, TF over GST control)"
same,binding signal,ETV3L,"1.3 fold enrichment (6-mer frequency, TF over GST control)"
same,binding signal,ETS2,"1.35 fold enrichment (6-mer frequency, TF over GST control)"
same,binding signal,SPDEF,"1.2 fold enrichment (6-mer frequency, TF over GST control)"
same,binding signal,ETV7,"1.23 fold enrichment (6-mer frequency, TF over GST control)"
same,binding signal,ELF5,"1.15 fold enrichment (6-mer frequency, TF over GST control)"
same,binding signal,ETV3,"1.34 fold enrichment (6-mer frequency, TF over GST control)"
same,binding signal,ETV6,"1.19 fold enrichment (6-mer frequency, TF over GST control)"
